Assay outcomes: PubChem BioAssay, National Center for Advancing Translational Sciences (NCATS)
The list is not random: actives were taken first. Their share in the collection is about 12%.
Sfp PPTase inh: Sfp phosphopantetheinyl transferase inhibition; Biochemical Sfp PPTase activity, qHTS; Q9F4F7; 3.5% of 310,000 active; Potency, µM, hits mostly inhibitors;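 note: the enzyme is Sfp with the accession as filed and its product quenches rhodamine fluorescence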
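Sfp 15 nM + cpd, 15 min RT; start w/ rhodamine-CoA 5 uM, BHQ-2-YbbR 12.5 uM (final); 50 mM Hepes pH 7.6, 10 mM MgCl2, 0.01% NP-40, 0.01% BSA; read 525/598 nm at 0 and 30 min.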
ALDH1A1 inh: ALDH1A1 (human) enzyme inhibition | 7.3% of 220,000 active | P00352 | Purified ALDH1A1, NADH fluorescence, propionaldehyde substrate | Potency, µM (doses to about 75.3 µM), most hits filed as inhibitors; active = well fitted inhibition curve with a large enough effect, not every such curve was filed as active; inconclusive = small, poorly fitted or top-dose-only effect, or another doubt; inactive = no such curve, though single readings can be large or run the other way
RORg inh: blocks mouse ROR gamma transcriptional activity; Potency, µM (titrated, usually from 53.6 µM), usual class: inhibitors; 5.4% of 310,000 active; P51450; Drosophila S2 Gal4-RORgamma UAS-luciferase reporter, 20 h; note: nearly all actives have a fitted effect of over 60% in size
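In this cell-based reporter format, copper sulfate (700 uM final) drives Gal4–ROR gamma fusion expression from a metallothionein promoter in Drosophila Schneider cells; compounds preincubated 1 hr, reporter read after 20 hr at ambient temperature.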
PLK1 PBD block: PLK1 (human) polo-box domain binding inhibition; Plk1 PBD binding of FITC phosphopeptide, fluorescence polarization; P53350; 2.8% of 360,000 active; AID 720504; Potency, µM, hits mostly inhibitors; note: series mostly up to about 57 µM; nearly all actives have a fitted effect of over 65% in size
Target sequence (P53350 whole entry, looked up, the tested form may be a part): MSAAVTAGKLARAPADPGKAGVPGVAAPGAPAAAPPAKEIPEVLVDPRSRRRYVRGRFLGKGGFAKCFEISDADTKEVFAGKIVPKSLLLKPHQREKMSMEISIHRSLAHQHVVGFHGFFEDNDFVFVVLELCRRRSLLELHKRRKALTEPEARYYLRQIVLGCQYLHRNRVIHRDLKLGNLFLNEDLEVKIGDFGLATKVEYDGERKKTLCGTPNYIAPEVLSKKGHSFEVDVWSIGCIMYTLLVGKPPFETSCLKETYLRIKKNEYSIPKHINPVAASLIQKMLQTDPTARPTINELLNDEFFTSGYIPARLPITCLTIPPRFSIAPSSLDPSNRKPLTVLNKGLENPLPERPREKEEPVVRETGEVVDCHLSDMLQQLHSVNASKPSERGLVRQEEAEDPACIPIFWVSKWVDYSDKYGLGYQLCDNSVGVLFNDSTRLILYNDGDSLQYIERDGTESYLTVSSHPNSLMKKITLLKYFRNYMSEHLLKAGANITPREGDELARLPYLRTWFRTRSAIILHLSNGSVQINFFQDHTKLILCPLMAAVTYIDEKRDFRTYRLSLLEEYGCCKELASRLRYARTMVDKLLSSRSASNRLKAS
Gal4-VP16 FLuc: inhibits Gal4-VP16 luciferase reporter, ROR gamma counter-screen; Potency, µM (series often up to 53.6 µM), usual class: inhibitors; Drosophila S2 Gal4-VP16 UAS-luciferase, luminescence, 20 h; 3.5% of 310,000 active;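 note: Gal4-VP16 expression switched on by copper sulfate through the metallothionein promoter; nearly all actives have a fitted effect of over 50% in size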
Large screens that a line does not name were inactive. Unless noted, calls come from the whole dose curve; as a rule, active = well fitted curve in the direction sought with a large enough effect; inconclusive = small, poorly fitted or top-dose-only effect, or another doubt; inactive = no such curve, though single readings can be large; an effect the other way counts as inactive or inconclusive.

O=C(N/N=C/c1sc2ccccc2c1O)c1ccccc1	ALDH1A1 inh inconclusive, RORg inh 1.78µM, Gal4-VP16 FLuc 1.58µM
Cc1ccccc1-n1nnnc1SCC(=O)c1c(N)n(C)c(=O)n(C)c1=O	ALDH1A1 inh 0.355µM
CCn1c(-c2nn(-c3ccc(C)cc3)ccc2=O)n[nH]c1=S	none
CC1(C)Cc2c(sc3[nH]c(=S)n(Cc4ccccc4)c(=O)c23)CO1	Gal4-VP16 FLuc 0.89µM
CC(C)(C)OC(=O)N1C(=O)[C@](OC(=O)c2ccccc2)(c2ccc(F)cc2)c2ccccc21	none (no result: Sfp PPTase inh, ALDH1A1 inh, RORg inh, Gal4-VP16 FLuc)
CSc1sc(C(=O)NN)c2c1C1(CCC2)SCCS1	ALDH1A1 inh 0.45µM, RORg inh inconclusive
Cc1ccc(NC(=S)NCc2ccc3c(c2)OCO3)c(C)c1	RORg inh inconclusive
C/C(CCC(C)C)=N\NC(=S)Nc1cc(S(=O)(=O)N2CCOCC2)ccc1N1CCOCC1	RORg inh 11µM, Gal4-VP16 FLuc inconclusive
Cc1nnc(NC(=O)C2CCN(c3cnccn3)CC2)s1	none
COc1cccc([C@@H]2Oc3ccc(OC)cc3C(=O)[C@H]2OC(=O)NCCOc2ccccc2)c1	none (no result: PLK1 PBD block)
Brc1ccc2nc(-c3c[nH]c4ccccc34)cn2c1	RORg inh 0.2µM, Gal4-VP16 FLuc inconclusive
N#Cc1ccc(CN2CCN(C(=O)c3ccc(S(=O)(=O)N4CCCCCC4)cc3)CC2)cc1	none (no result: Sfp PPTase inh, ALDH1A1 inh, RORg inh, Gal4-VP16 FLuc)
Cc1ccc(O)c(-c2cc(-c3ccccc3C)[nH]n2)c1	RORg inh 11µM, Gal4-VP16 FLuc 11µM
CC1=CC(C)(C)NC(=S)N1c1ccc(C)cc1C	RORg inh 1.4µM, Gal4-VP16 FLuc 2.8µM
Cc1ccc(C(C)NC(=S)NCc2ccc(F)cc2)cc1C (stereo not drawn)	RORg inh 3.5µM, Gal4-VP16 FLuc 5µM (no result: ALDH1A1 inh)
O=C(CN1C(=O)CSC1=O)Nc1ccc(F)c(F)c1F	PLK1 PBD block 24µM
CC(C)C(=O)NC(Nc1cccc2cccnc12)C(Cl)(Cl)Cl (stereo not drawn)	none
C=CCn1c(SCC(N)=O)nnc1-c1cccc(Br)c1	none
CCCOc1cc(N)ccc1C(=O)OCCN(CC)CC	none
CCCC(c1nnnn1C(C)(C)CC)N(Cc1ccco1)Cc1cc2ccc(OC)cc2[nH]c1=O (stereo not drawn)	ALDH1A1 inh 31.6µM
Cc1nnc(N/N=C/c2c(O)n(-c3cccc(C(F)(F)F)c3)c(=O)c3ccccc23)[nH]c1=O	none (no result: PLK1 PBD block)
CCS(=O)(=O)N1Cc2ccccc2CC1C(=O)Nc1nnc(SCc2c(Cl)cccc2Cl)s1 (stereo not drawn)	RORg inh 5µM, Gal4-VP16 FLuc 6.3µM
COc1ccc2oc(=O)c(-c3csc(Nc4cccc(O)c4)n3)cc2c1	Sfp PPTase inh inconclusive
COc1ccc(C(=O)/C=C/c2ccccc2)cc1	ALDH1A1 inh 18µM, RORg inh inconclusive (no result: PLK1 PBD block)
Cc1ccc(-c2cc(-c3cccs3)[nH]n2)c(O)c1	RORg inh 11µM, Gal4-VP16 FLuc inconclusive
COC(CNC(=O)c1ccc(N2CCC3(CC2)OCCO3)c([N+](=O)[O-])c1)OC	Sfp PPTase inh inconclusive, ALDH1A1 inh 28µM
CCCCN1CNC(=S)N(c2cc(C)ccc2C)C1	RORg inh 14µM, Gal4-VP16 FLuc 10µM
COC(=O)c1ccccc1NC(=O)CSc1nnc(Cc2ccc(Cl)cc2)o1	ALDH1A1 inh 20µM, PLK1 PBD block inconclusive
CCSc1nnc(NC(=O)C2Cc3ccccc3CN2S(=O)(=O)CC)s1 (stereo not drawn)	RORg inh inconclusive
CCC1OC(=O)C(C)[C@@H](O[C@H]2C[C@@](C)(OC)C(O)C(C)O2)C(C)[C@@H](O[C@@H]2OC(C)CC(N(C)C)C2O)[C@@](C)(O)CC(C)CN(C)C(C)C(O)[C@]1(C)O (stereo partly drawn)	none (no result: PLK1 PBD block)
COC(=O)c1ccccc1NC(=O)c1sc(N)nc1C	ALDH1A1 inh inconclusive
Cc1ccc2nc(-c3ccccn3)[nH]c2c1	RORg inh 4µM, Gal4-VP16 FLuc 6.3µM (no result: ALDH1A1 inh)
CCCCN1C(=O)C(=O)NC[C@@H]1Cc1ccc(O)cc1	none (no result: Sfp PPTase inh, ALDH1A1 inh, RORg inh, Gal4-VP16 FLuc)
COc1ccc(OC)c(CCNC(=O)c2ccc3c(=O)[nH]c4c(C(=O)NC(C)C)sc(=S)n4c3c2)c1	Sfp PPTase inh inconclusive, RORg inh inconclusive, PLK1 PBD block inconclusive (no result: ALDH1A1 inh)
O=C(O)c1ccc(-n2ncc3c2/C(=C/c2cccc([N+](=O)[O-])c2)CC3)cc1	RORg inh inconclusive, PLK1 PBD block inconclusive (no result: ALDH1A1 inh)
O=C(CNC(=O)c1ccc(Br)cc1)c1ccccc1	RORg inh 13µM (no result: ALDH1A1 inh)
N#C/C(=C\c1cc(Cl)cc(Cl)c1O)C(=O)NC1CCCCC1	ALDH1A1 inh 32µM
O=C(Nc1ccc(Cl)c([N+](=O)[O-])c1)ONC1=NCCCCC1	PLK1 PBD block 26.7µM
